Screening results from PubChem.
Compounds with a hit are over-represented: about 12% of the library has one in this group of screens.
Shiga toxin inh – blocks Shiga toxin action in Vero cells. Vero cells, Shiga toxin protein synthesis inhibition reporter. inhibition, % at 38.7 µM. actives 9.2% (n = 290,000). AID 2315; in the data active means inhibition mostly above about 28%, no sharp cut-off; inactive means mostly below about 43%; further: 0% is about no effect
Marburg entry inh – blocks Marburg virus binding to or entry into cells; Marburg virus pseudotyped entry inhibition, cell reporter; Potency, µM (titrated, usually from 37.8 µM), without a hit: top-dose activity change, negative = inhibition, usual class: inhibitors; actives 1.8% (n = 300,000); AID 540276; calls by dose curve; tested in HEK293 cells; further: potency means the concentration at half of the fitted maximal effect; on the % scale 0 is the no-effect control and ±100 the full control effect
Cycloheximide cs – counter-screen for Shiga toxin inhibitors: cycloheximide protein synthesis inhibition. cell reporter, cycloheximide protein synthesis inhibition counterscreen. max response, %. actives 12% (n = 300,000); in the data active means max response mostly above about 13%, no sharp cut-off; inactive means mostly below about 14%; further: read at 38.3 µM for the half of the compounds with a filed dose; 0% is about no effect
LASV entry inh – blocks Lassa virus binding to or entry into cells | Lassa virus pseudotype entry inhibition, cell reporter | Potency, µM (series often up to 37.9 µM), for the others: at the top dose activity change, negative = inhibition, usual class: inhibitors | actives 1.2% (n = 300,000) | AID 540256; calls by dose curve; tested in HEK293 cells; further: potency means the concentration at half of the fitted maximal effect; on the % scale 0 is the no-effect control and ±100 the full control effect; nearly all actives have a fitted effect of over 50% in size
Starred values were filed as active, the others as inactive; [ ] = dose if it differs, or a comment.

What do the screens show for `O=c1oc2cc(Br)ccc2n1CSC1=NCCS1`?
Shiga toxin inh: 100*; Marburg entry inh: 8%; Cycloheximide cs: 34*; LASV entry inh: -1%

What do the screens show for `O=C(Nc1ccc(F)cc1)Nc1ccc(NC(=O)c2ccccc2O)cc1`?
Shiga toxin inh: 12; Marburg entry inh: 3%; Cycloheximide cs: 6; LASV entry inh: 22%

Results for O=S(=O)(NCc1ccccn1)c1cc(C(F)(F)F)ccc1Cl ?
Shiga toxin inh: 20; Cycloheximide cs: -2

How did CSc1ccc(-c2cccc([N+](=O)[O-])c2)nn1 do in these assays?
Shiga toxin inh: 79*; Marburg entry inh: -17%[46.1 µM]; Cycloheximide cs: 27*

How did CCCCOc1cccc(NC(=O)CSc2nccn2C)c1 do in these assays?
Shiga toxin inh: 37; Marburg entry inh: 8%; Cycloheximide cs: 8.8*; LASV entry inh: -1%

Results for CCC(C)NC(=O)COCc1cc(-c2ccc3c(c2)OCO3)on1 (stereo not given) ?
Shiga toxin inh: 23; Marburg entry inh: 12%[46.1 µM]; Cycloheximide cs: 1; LASV entry inh: inconclusive

What do the screens show for `CC(=O)Nc1ccc(C=NNc2nnc(NN=Cc3ccc(NC(C)=O)cc3)c3ccccc23)cc1`?
Marburg entry inh: inconclusive; LASV entry inh: 1.6µM*

What do the screens show for `COc1cc(SC)ccc1C(=O)NCc1ccccc1`?
Shiga toxin inh: 36*; Marburg entry inh: -3%; Cycloheximide cs: 26*; LASV entry inh: -7%

Results for CC(=O)c1ccc(NCC2COc3ccccc3O2)c([N+](=O)[O-])c1 (stereo not given) ?
Shiga toxin inh: 57*; Marburg entry inh: inconclusive; Cycloheximide cs: 31*; LASV entry inh: inconclusive

What do the screens show for `O=C(CCc1ccccc1)Nc1ccccc1F`?
Shiga toxin inh: 74*; Marburg entry inh: inconclusive; Cycloheximide cs: 30*; LASV entry inh: inconclusive

Results for CCCNc1oc(-c2cccc3ccccc23)nc1C#N ?
Shiga toxin inh: 69*; Marburg entry inh: 15%; Cycloheximide cs: 22*; LASV entry inh: 9%

Results for COc1cccc(-c2nc(SCC(=O)Nc3nc(-c4ccccc4)c(C)s3)[nH]c(=O)c2C#N)c1 ?
Shiga toxin inh: 7; Marburg entry inh: inconclusive; Cycloheximide cs: -3; LASV entry inh: 6%

How did N/C(=N\OC(=O)CCCCCN1C(=O)c2ccccc2C1=O)c1ccccc1 do in these assays?
Shiga toxin inh: 71*; Marburg entry inh: inconclusive; Cycloheximide cs: 37*; LASV entry inh: 11%

Results for COc1ccc2cc1Oc1ccc(cc1)C[C@H]1c3cc(c(OC)cc3CCN1C)Oc1c(OC)c(OC)cc3c1[C@H](C2)N(C)CC3 ?
Shiga toxin inh: -4; Cycloheximide cs: -3

Results for Cc1ccc(S(=O)(=O)N(C)c2ccccc2C(=O)N2CCOCC2)cc1 ?
Shiga toxin inh: -4; Marburg entry inh: -18%; Cycloheximide cs: -1; LASV entry inh: 1%

Results for CCc1cc2c(=O)n(-c3ccccc3)c(SCC(N)=O)nc2s1 ?
Shiga toxin inh: -8; Cycloheximide cs: 14

How did O=[n+]1c2c(n([O-])c3cc(F)c(N4CCCC4)cc31)CCCC2 do in these assays?
Shiga toxin inh: 61*; Marburg entry inh: 25%; Cycloheximide cs: 30*; LASV entry inh: inconclusive

How did Cc1ccc(C)c(N2CCN(CCCNC(=O)c3cnn(-c4cccc(Cl)c4)c3C3CCN(C(=O)OC(C)(C)C)CC3)CC2)c1 do in these assays?
LASV entry inh: 13µM*

How did CNc1oc(/C=C/c2cc(OC)c(OC)c(OC)c2)nc1C#N do in these assays?
Shiga toxin inh: 6; Marburg entry inh: 0%[46.1 µM]; Cycloheximide cs: -9; LASV entry inh: -19%[46.1 µM]

What do the screens show for `CC1(C)CC(=O)C(N=Nc2ccc(F)cc2)=C(O)C1`?
Shiga toxin inh: -20; Cycloheximide cs: 5

What do the screens show for `NC(=Nc1ccccc1)N(c1ccccc1)c1ccccc1`?
Marburg entry inh: inconclusive; LASV entry inh: -5%[46.1 µM]

How did COc1ccc(S(=O)(=O)N(C)CC(=O)N2CCCC2)cc1OC do in these assays?
Shiga toxin inh: 14; Cycloheximide cs: -1

Results for COc1ccccc1-n1cnc2cc(NCc3ccccc3O)ccc21 ?
Shiga toxin inh: 70*; Cycloheximide cs: 22*

What do the screens show for `O=C(c1cc(COc2cccc3cnccc23)on1)N1CCCC(CCCO)C1` (stereo not given)?
Shiga toxin inh: -18; Cycloheximide cs: -2

What do the screens show for `O=C(Nc1ccc2oc(-c3cc(Br)ccc3Cl)nc2c1)c1ccc2ccccc2c1`?
LASV entry inh: 1%[46.1 µM]

How did O=C(NCCc1ccc(Cl)cc1)c1cc2ccccn2n1 do in these assays?
Shiga toxin inh: 60; Marburg entry inh: 16%; Cycloheximide cs: 25*; LASV entry inh: inconclusive

What do the screens show for `Cc1ccc(C(C)C)cc1OCCCCN1CCCC1`?
Shiga toxin inh: -6; Marburg entry inh: inconclusive; Cycloheximide cs: -3; LASV entry inh: inconclusive

What do the screens show for `Cc1ccccc1-c1noc(-c2ccc(Cl)cc2)n1`?
Shiga toxin inh: 26; Marburg entry inh: inconclusive; Cycloheximide cs: 24*; LASV entry inh: 26%

Results for Cc1ccc(CSc2nc3ccccc3c(=O)n2C)cc1 ?
Shiga toxin inh: -5; Marburg entry inh: inconclusive; Cycloheximide cs: 1; LASV entry inh: -15%

How did COc1ccc(CNC(=O)c2cc3oc4ccccc4c3n2C)cc1OC do in these assays?
Marburg entry inh: 5µM*

What do the screens show for `COc1ccc(/C=N/NC(=O)c2[nH]c(C)c(C(=O)N/N=C/c3ccc(OC)cc3)c2C)cc1`?
Shiga toxin inh: -9; Marburg entry inh: inconclusive; Cycloheximide cs: 1; LASV entry inh: inconclusive

How did O=[N+]([O-])c1ccc(SCCc2ccccn2)cc1 do in these assays?
Shiga toxin inh: 50*; Marburg entry inh: 7%; Cycloheximide cs: 21*; LASV entry inh: 8%

What do the screens show for `CCOc1ccc2nc(-c3cc(NC(C)=O)ccc3O)sc2c1`?
Shiga toxin inh: 51; Cycloheximide cs: 35*

What do the screens show for `Clc1cccc(Nc2nc(-c3cccnc3)cs2)c1`?
Shiga toxin inh: 91*; Cycloheximide cs: 40*

Results for O=C(N/N=C/c1ccsc1)c1ccc2c(c1)OCO2 ?
Marburg entry inh: -26%; LASV entry inh: -2%

What do the screens show for `Cc1ccc(S(=O)(=O)NNC(=O)Nc2ccccc2F)c(C)c1`?
Shiga toxin inh: 16; Cycloheximide cs: 5

Results for CCCCn1c(NCc2ccccc2NS(=O)(=O)c2ccc(C)cc2)nc2ccccc21 ?
Shiga toxin inh: 11; Marburg entry inh: 11µM*; Cycloheximide cs: -2; LASV entry inh: inconclusive

What do the screens show for `CC(Nc1nc2ccccc2n2cnnc12)c1ccccc1` (stereo not given)?
Shiga toxin inh: 35*; Marburg entry inh: -11%[46.1 µM]; Cycloheximide cs: 20*; LASV entry inh: -18%[46.1 µM]

Results for Cc1cccn2cc(-c3ccc4c(c3)NC(=O)CO4)nc12 ?
Shiga toxin inh: 61*; Marburg entry inh: 0%; Cycloheximide cs: 31*; LASV entry inh: inconclusive

How did CN(C)c1ccc(CNCCC(Cc2ccccc2)c2ccco2)cc1 (stereo not given) do in these assays?
Shiga toxin inh: 1; Marburg entry inh: 15µM*; Cycloheximide cs: -8; LASV entry inh: inconclusive

Results for O=C(Nc1ccc(N2CCOCC2)cc1)C1CC1 ?
Shiga toxin inh: 44; Marburg entry inh: 4%; Cycloheximide cs: 10; LASV entry inh: 2%

How did CCn1cc(CNC(=O)c2ccc3nc(Cc4ccccc4F)oc3c2)cn1 do in these assays?
Shiga toxin inh: 38; Marburg entry inh: -5%[46.1 µM]; Cycloheximide cs: 32*; LASV entry inh: 7%[46.1 µM]
